# In article PMC4336329 (PLoS ONE, 2015):
# In all, about 310,000 compounds went through this assay and about 14,000 (4.5%) showed an effect of 50% or more. Effects have a minus sign here. This is one part of a sample in which strong results are shown more often than they occur.
# Target: human ether-à-go-go-related gene (hERG) potassium channel (human, UniProt Q12809)
# Assay: primary screen, population patch clamp on CHO cells stably expressing hERG; higher = less effect of the substance
# 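Further: peak tail current of the secondary pulse compared with the same well before compound.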
# Chain of human ether-à-go-go-related gene (hERG) potassium channel (Q12809 whole entry, looked up): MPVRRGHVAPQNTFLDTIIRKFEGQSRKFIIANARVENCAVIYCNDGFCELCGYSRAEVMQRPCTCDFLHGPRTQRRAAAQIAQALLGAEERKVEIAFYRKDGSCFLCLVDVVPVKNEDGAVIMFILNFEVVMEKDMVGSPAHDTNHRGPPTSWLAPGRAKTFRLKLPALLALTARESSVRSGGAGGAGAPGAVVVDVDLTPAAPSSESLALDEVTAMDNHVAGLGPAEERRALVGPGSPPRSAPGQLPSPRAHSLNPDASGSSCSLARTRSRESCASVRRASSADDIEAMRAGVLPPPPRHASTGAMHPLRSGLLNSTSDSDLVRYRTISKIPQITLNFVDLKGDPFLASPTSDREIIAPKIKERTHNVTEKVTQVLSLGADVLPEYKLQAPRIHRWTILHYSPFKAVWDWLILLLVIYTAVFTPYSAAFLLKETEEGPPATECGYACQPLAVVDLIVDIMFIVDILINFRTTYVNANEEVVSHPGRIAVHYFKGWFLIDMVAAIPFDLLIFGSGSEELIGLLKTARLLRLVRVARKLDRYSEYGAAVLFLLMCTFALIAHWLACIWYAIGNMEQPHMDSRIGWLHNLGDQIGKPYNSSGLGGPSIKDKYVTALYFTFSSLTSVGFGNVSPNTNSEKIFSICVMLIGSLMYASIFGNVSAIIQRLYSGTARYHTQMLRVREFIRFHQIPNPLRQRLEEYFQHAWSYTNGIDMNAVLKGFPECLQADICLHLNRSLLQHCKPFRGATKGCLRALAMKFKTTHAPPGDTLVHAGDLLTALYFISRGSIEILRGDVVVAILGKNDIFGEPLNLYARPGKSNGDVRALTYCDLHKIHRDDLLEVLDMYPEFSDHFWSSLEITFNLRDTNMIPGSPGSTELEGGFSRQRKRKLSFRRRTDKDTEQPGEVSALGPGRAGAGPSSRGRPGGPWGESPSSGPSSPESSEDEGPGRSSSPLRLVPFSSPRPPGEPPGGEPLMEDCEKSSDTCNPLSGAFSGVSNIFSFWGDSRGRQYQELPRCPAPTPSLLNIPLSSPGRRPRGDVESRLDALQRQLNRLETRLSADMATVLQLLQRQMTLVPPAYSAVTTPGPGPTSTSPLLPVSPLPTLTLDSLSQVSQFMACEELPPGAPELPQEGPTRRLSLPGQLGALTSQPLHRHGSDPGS
row,Compound,"hERG current change (%, negative = inhibition) at 10uM [%]"
1,Cc1ncoc1C(=O)N1CCCC(C(=O)c2ccc3c4c(cccc24)CC3)C1 (centres unmarked),-15.5
2,O=C(c1ccc(F)cc1)N1CCN(c2ccc(N3CCOCC3)nn2)CC1,-12
3,Cc1noc(C)c1C(=O)N1CCCC(C(=O)c2cccc(C(F)(F)F)c2)C1 (centres unmarked),-22.6
4,Cc1ccc(C(O)(COC(=O)C(C)C)COC(=O)C(C)C)c(O)c1,3.76
5,COc1ccc(-c2nc3n(n2)C(c2ccncc2)C(C(N)=O)=C(C)N3)cc1 (centres unmarked),0.391
6,COc1ccc(F)cc1C(=O)C1CCCN(C(=O)C2=C(C)OCCO2)C1 (centres unmarked),1.15
7,CC(Oc1ccccc1)C(=O)NC1CCN(Cc2ccccc2)CC1 (centres unmarked),-26.8
8,Cc1cc2ccccc2c(=O)n1CC(=O)NCc1ccco1,13.8
9,O=C(/C=C/c1ccc(Cl)c([N+](=O)[O-])c1)Nc1cccnc1,-17.3
10,C=CCN1C(=O)C(C)(C)N(C(=O)c2cccc([N+](=O)[O-])c2)c2ccccc21,-16.4
11,Cc1nn(-c2ccccc2)c(N2CCCC2)c1C=O,2.49
12,CCOCCCNC(=O)CN1CCN(S(=O)(=O)c2ccc3c(c2)CCC3)CC1,3.99
13,CCN(CC(=O)NCc1cccs1)S(=O)(=O)c1ccc(C(C)C)cc1,-53.3
14,CC(C)C[C@@H](CC#N)N1CCN(CCc2ccccc2)CCC1=O,2.01
15,O=C(O)CC(CC(=O)Nc1ccccc1C(=O)O)c1ccccc1 (centres unmarked),3.3
16,N#Cc1ccccc1NC(=O)CN1CCN(Cc2ccccc2)CC1,-60.1
17,c1ccc(CC2CCN(c3nnnn3-c3ccccc3)CC2)cc1,-13.1
18,O=C1Nc2ccc(Br)cc2/C1=C/C(=O)c1ccc2c(c1)OCO2,9.53
19,COc1ccc(-c2cc(C(=O)NCCCn3ccnc3)c3ccccc3n2)c(OC)c1,-32
20,COc1ccccc1CC(=O)N1CCCC(CCC(=O)NCc2ccccc2F)C1 (centres unmarked),2.97
21,COCCN(Cc1cn(C)nc1-c1ccccc1F)C(C)C,15.5
22,O=C1Nc2ccc(Br)cc2C(c2ccccc2Cl)=NC1O (centres unmarked),-48.6
23,O=C(/C=C/c1ccc(F)cc1)NC(=S)Nc1ccccc1C(=O)NC1CCCCC1,2.56
24,O=C(NCCN1CCCCC1)Nc1ccc([N+](=O)[O-])cc1,-41.4

row,Compound,"hERG current change (%, negative = inhibition) at 10uM [%]"
1,O=C(NCCc1ccc(Cl)cc1)C(=O)c1c[nH]c2ccccc12,-10.8
2,Cc1ccc(C(=O)NNC(=O)c2ccc(Br)s2)cc1S(=O)(=O)N1CCOCC1,-26.2
3,O=C(CN1CCN(Cc2ccc3c(c2)OCO3)CC1)Nc1ccc(F)cc1,-81.7
4,Cc1cc(=O)oc2cc(OCC(=O)c3ccccc3)ccc12,10.9
5,C/C(=N\OCC(=O)NCC(F)(F)F)c1cc2ccccc2o1,-1.58
6,COC(=O)N/N=C/c1ccc(-c2cccc(Cl)c2)o1,-3.5
7,COc1cccc(C2c3c(oc4ccc(F)cc4c3=O)C(=O)N2CCN2CCOCC2)c1OC (centres unmarked),4.45
8,O=C(Nc1ccc2c(c1)C(=O)OC2)c1ccc(C(F)(F)F)cc1,17.3
9,O=C1c2cccc3cccc(c23)C(=O)N1CCCN1CCN(c2ccc(F)cc2)CC1,-69.2
10,CCOC(=O)c1nc(C)n(-c2cc(Cl)cc(Cl)c2)n1,-17.5
11,N#Cc1ccc(OCC(=O)Nc2cc(S(=O)(=O)N3CCCCC3)ccc2N2CCCCC2)cc1,-13.3
12,CC(C)C(NC(=O)C1CCCCC1)C(=O)NCc1ccccn1 (centres unmarked),9.17
13,CCN(CC(=O)NC(C)C)C(=O)[C@@H](NC(=O)c1ccco1)C(C)C,11.5
14,Clc1ccc(COc2ccccn2)cc1Cl,-6.01
15,O=C(Cc1ccc([N+](=O)[O-])cc1)N/N=C/c1ccc([N+](=O)[O-])o1,-64.7
16,Clc1ccc(-c2ccc(/C=N/Nc3nncc(-c4ccccc4)n3)o2)cc1,20.8
17,C/C(=N\OCC(=O)Nn1c(C)nc2ccccc2c1=O)c1ccccc1,-13.8
18,COc1ccc(OC)c(C(=O)NC(CC(N)=O)c2ccc(N3CCC(Cc4ccccc4)CC3)c([N+](=O)[O-])c2)c1 (centres unmarked),-5.07
19,O=C(c1cc(F)ccc1F)C1CCCN(Cc2cccn2-c2ccccn2)C1 (centres unmarked),-77.9
20,CC(/C=C1\SC(=Nc2cccnc2)NC1=O)=C\c1ccccc1,8.95
21,COc1ccccc1CN1CCCC(C(=O)c2ccccc2OC)C1 (centres unmarked),-47.2
22,CCCc1nc2c(C)cc(C)cc2c(N)c1CC,-59.2
23,CN(Cc1ccccc1)C(=O)COC(=O)C1CCN(S(=O)(=O)c2cccs2)CC1,-53.4
